From PubChem BioAssay (NCI)
Compounds without any hit were thinned out: in the full panel of roughly 79,000, 15% have a hit. A number with no mark means an inactive call. Activity calls are given as the source filed them. Cut-off read from the data, not from the text of the source: active = growth inhibition above about 70%; inactive = the rest.

Experiment: NCI Yeast Anticancer Drug Screen. Data for the rad52 strain (AID 147);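 note: 0% = growth of vehicle-treated control cultures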
Settings: S. cerevisiae rad52 mutant growth inhibition, stronger effect = higher value
Protocol: Growth inhibition of yeast strains with defined genetic alterations is measured as a screen for potential anti-cancer activity. Selected strains with alterations in DNA damage repair or cell cycle control were exposed to compounds and growth inhibition was measured relative to vehicle treated controls. The strain used in this assay is rad52

| Compound | growth inhibition (at 1.2 µM) | growth inhibition (at 3.7 µM) | growth inhibition (at 11.0 µM) | growth inhibition (at 33.0 µM) | growth inhibition (at 100.0 µM) |
| --- | --- | --- | --- | --- | --- |
| OC1(c2ccccc2)CCCc2ccc(Cl)cc21 (stereo not given) | 1% | 2% | 0% | 42% | 99% (active) |
| NC1CCCCC1N.Nc1c(N=Nc2ccc(-c3ccc(N=Nc4cc(S(=O)(=O)[O-])c5ccccc5c4N)cc3)cc2)cc(S(=O)(=O)[O-])c2ccccc12.[OH3+].[OH3+].[Pt+4] | 0% | 4% | 47% | 80% (active) | 65% |
| NC(=O)C(=O)NNc1ccccc1 | 4% | 12% | 39% | 85% (active) | 98% (active) |
| COC(=O)C1=C(C(=O)OC)C(C(=O)OC)C(C(=O)OC)C(C(=O)OC)(C(=O)OC)C(C(=O)OC)=C1C(=O)OC (stereo not given) | -2% | -6% | 5% | 20% | 46% |
| CCOC(=O)[C@H]1Nc2ccc(OC)cc2C2c3ccccc3CC21 (stereo not given in full) | -22% | -27% | -20% | 57% | 90% (active) |
| O=C(O)CCCC1CCCc2c1ccc1ccccc21 (stereo not given) | -2% | 1% | 11% | 74% (active) | 99% (active) |
| COC(=O)NC1C(C)OC(OC2C/C=C(/C)C3C=CC4C(OC5CC(OC6CC(O)C(OC7CC(O)C(OC)C(C)O7)C(C)O6)C(O)C(C)O5)C(C)CC(C)C4C3(C)/C(O)=C3\C(=O)OC4(CC(C)C(CO)=CC4/C=C\2C)C3=O)CC1(C)[N+](=O)[O-] (stereo not given) | 15% | 40% | 41% | 38% | 21% |
| CN(C)CCOC1(Cc2ccc(F)cc2)CCC(C(C)(C)C)CC1 (stereo not given) | 8% | 5% | -4% | 7% | 98% (active) |
